# Assay results as given in PubChem BioAssay AID1159580 (chemical genetic matrix, 2015).
# “And” between values parts separate entries of the source, which are not always exact repeats. Equal entries are not always repeated. Hit rate of the full screen: of about 5,500 compounds, about 2,000 (36%) were called active. Roughly 18% stayed inconclusive and do not appear here. Cut-off read from the data, not from the text of the source: active = normalized growth mostly below about 0.91 (no sharp cut-off); inconclusive = no clear call, values can overlap the other calls; inactive = mostly above about 0.92. This is one part of the list.
# Experiment: chemical genetic growth profiling, strain panel (AID 1159580);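 note: tested at 20 µM; growth read once vehicle control cultures reached saturation at 30 °C; 1 = growth at the plate median or of vehicle wells; lower values mean less growth of the strain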
# Conditions: S. cerevisiae deletion strains, growth OD
structure (smiles),measurement,setting,value
O=C(O)c1cc2ccccc2c(Cc2c(O)c(C(=O)O)cc3ccccc23)c1O,normalized growth,"locus YAL021C, strain ccr4, stronger effect = lower value",0.967 (inactive)
same,normalized growth,"locus YAL026C, strain drs2, stronger effect = lower value",1.01 (inactive)
same,normalized growth,"locus YAL030W, strain snc1, stronger effect = lower value",0.994 (inactive)
same,normalized growth,"locus YBL061C, strain skt5, stronger effect = lower value",0.99 (inactive)
same,normalized growth,"locus YBR009C, strain hhf1, stronger effect = lower value",0.988 (inactive)
same,normalized growth,"locus YBR021W, strain FUR4, stronger effect = lower value",1.02 (inactive)
same,normalized growth,"locus YBR023C, strain chs3, stronger effect = lower value",0.996 (inactive)
same,normalized growth,"locus YBR171W, strain sec66, stronger effect = lower value",1 (inactive)
same,normalized growth,"locus YBR229C, strain ROT2, stronger effect = lower value",1.01 (inactive)
same,normalized growth,"locus YBR231C, strain swc5, stronger effect = lower value",0.977 (inactive)
same,normalized growth,"locus YBR279W, strain paf1, stronger effect = lower value",0.99 (inactive)
same,normalized growth,"locus YCL011C, strain gbp2, stronger effect = lower value",1 (inactive)
same,normalized growth,"locus YCL016C, strain dcc1, stronger effect = lower value",0.989 (inactive)
same,normalized growth,"locus YCL029C, strain bik1, stronger effect = lower value",1.01 (inactive)
same,normalized growth,"locus YCL061C, strain MRC1, stronger effect = lower value",1 (inactive)
same,normalized growth,"locus YCL069W, strain vba3, stronger effect = lower value",1 (inactive)
same,normalized growth,"locus YCR088W, strain abp1, stronger effect = lower value",1.01 (inactive)
same,normalized growth,"locus YDL005C, strain med2, stronger effect = lower value",1 (inactive)
same,normalized growth,"locus YDL035C, strain GPR1, stronger effect = lower value",1.01 (inactive)
same,normalized growth,"locus YDL040C, strain nat1, stronger effect = lower value",0.995 (inactive)
same,normalized growth,"locus YDL074C, strain BRE1, stronger effect = lower value",0.94 (inactive)
same,normalized growth,"locus YDL101C, strain DUN1, stronger effect = lower value",1 (inactive)
same,normalized growth,"locus YDL134C, strain PPH21, stronger effect = lower value",0.997 (inactive)
same,normalized growth,"locus YDL185W, strain tfp1, stronger effect = lower value",1.01 (inactive)
same,normalized growth,"locus YDL192W, strain arf1, stronger effect = lower value",1 (inactive)
same,normalized growth,"locus YDR001C, strain nth1, stronger effect = lower value",1.01 (inactive)
same,normalized growth,"locus YDR069C, strain doa4, stronger effect = lower value",0.989 (inactive)
same,normalized growth,"locus YDR101C, strain arx1, stronger effect = lower value",1.01 (inactive)
same,normalized growth,"locus YDR137W, strain rgp1, stronger effect = lower value",1.04 (inactive)
same,normalized growth,"locus YDR159W, strain sac3, stronger effect = lower value",0.97 (inactive)
same,normalized growth,"locus YDR162C, strain NBP2, stronger effect = lower value",0.985 (inactive)
same,normalized growth,"locus YDR195W, strain ref2",0.977 (inactive)
same,normalized growth,"locus YDR297W, strain sur2, stronger effect = lower value",0.995 (inactive)
same,normalized growth,"locus YDR318W, strain mcm21, stronger effect = lower value",0.988 (inactive)
same,normalized growth,"locus YDR334W, strain swr1, stronger effect = lower value",0.996 (inactive)
same,normalized growth,"locus YDR335W, strain msn5, stronger effect = lower value",1.01 (inactive)
same,normalized growth,"locus YDR388W, stronger effect = lower value",0.996 (inactive)
same,normalized growth,"locus YDR392W, strain spt3, stronger effect = lower value",0.911 (inactive)
same,normalized growth,"locus YDR502C, strain sam2, stronger effect = lower value",1 (inactive)
same,normalized growth,"locus YEL003W, strain gim4, stronger effect = lower value",1.02 (inactive)
same,normalized growth,"locus YEL037C, strain rad23, stronger effect = lower value",0.999 (inactive)
same,normalized growth,"locus YEL061C, strain CIN8 (second series), stronger effect = lower value",1 (inactive)
same,normalized growth,"locus YEL061C, strain CIN8, stronger effect = lower value",1.03 (inactive)
same,normalized growth,"locus YER015W, strain faa2, stronger effect = lower value",0.988 (inactive)
same,normalized growth,"locus YER016W, strain bim1, stronger effect = lower value",1 (inactive)
same,normalized growth,"locus YER110C, stronger effect = lower value",0.989 (inactive)
same,normalized growth,"locus YER111C, strain swi4, stronger effect = lower value",1.01 (inactive)
same,normalized growth,"locus YER155C, strain BEM2 (second series), stronger effect = lower value",0.962 (inactive)
same,normalized growth,"locus YER155C, strain BEM2, stronger effect = lower value",0.992 (inactive)
same,normalized growth,"locus YER167W, strain BCK2, stronger effect = lower value",1 (inactive)
same,normalized growth,"locus YFR010W, strain ubp6, stronger effect = lower value",1.01 (inactive)
same,normalized growth,"locus YGL078C, strain dbp3, stronger effect = lower value",1.01 (inactive)
same,normalized growth,"locus YGL086W, strain mad1, stronger effect = lower value",1 (inactive)
same,normalized growth,"locus YGL167C, strain pmr1, stronger effect = lower value",0.994 (inactive)
same,normalized growth,"locus YGL173C, strain kem1, stronger effect = lower value",0.997 (inactive)
same,normalized growth,"locus YGL227W, strain vid30, stronger effect = lower value",1 (inactive)
same,normalized growth,"locus YGL240W, strain doc1, stronger effect = lower value",0.96 (inactive)
same,normalized growth,"locus YGL248W, strain PDE1, stronger effect = lower value",0.998 (inactive)
same,normalized growth,"locus YGL253W, strain hxk2, stronger effect = lower value",1.01 (inactive)
same,normalized growth,"locus YGR078C, strain PAC10, stronger effect = lower value",0.996 (inactive)
same,normalized growth,"locus YGR135W, strain pre9, stronger effect = lower value",0.99 (inactive)
same,normalized growth,"locus YGR252W, strain gcn5, stronger effect = lower value",0.978 (inactive)
same,normalized growth,"locus YHR013C, strain ard1, stronger effect = lower value",0.966 (inactive)
same,normalized growth,"locus YHR027C, strain rpn1, stronger effect = lower value",1 (inactive)
same,normalized growth,"locus YHR030C, strain SLT2, stronger effect = lower value",1.01 (inactive) and 0.859 (inactive)
same,normalized growth,"locus YHR079C, strain IRE1 (second series), stronger effect = lower value",0.992 (inactive)
same,normalized growth,"locus YHR079C, strain IRE1, stronger effect = lower value",0.844 (active)
same,normalized growth,"locus YHR094C, strain hxt1, stronger effect = lower value",0.999 (inactive)
same,normalized growth,"locus YHR129C, strain ARP1, stronger effect = lower value",0.995 (inactive)
same,normalized growth,"locus YHR142W, strain chs7, stronger effect = lower value",1.02 (inactive)
same,normalized growth,"locus YHR200W, strain rpn10, stronger effect = lower value",0.991 (inactive)
same,normalized growth,"locus YIL066C, strain RNR3, stronger effect = lower value",0.986 (inactive)
same,normalized growth,"locus YIL073C, strain SPO22, stronger effect = lower value",1.02 (inactive)
same,normalized growth,"locus YIL125W, strain kgd1, stronger effect = lower value",0.994 (inactive)
same,normalized growth,"locus YIR030C, strain dcg1, stronger effect = lower value",1 (inactive)
same,normalized growth,"locus YJL092W, strain hpr5, stronger effect = lower value",1.01 (inactive)
same,normalized growth,"locus YJL095W, strain BCK1 (second series), stronger effect = lower value",0.992 (inactive)
same,normalized growth,"locus YJL095W, strain BCK1, stronger effect = lower value",0.99 (inactive) and 0.866 (active)
same,normalized growth,"locus YJL115W, strain asf1, stronger effect = lower value",1 (inactive)
same,normalized growth,"locus YJL129C, strain trk1, stronger effect = lower value",0.976 (inactive)
same,normalized growth,"locus YJL134W, strain LCB3, stronger effect = lower value",0.99 (inactive)
same,normalized growth,"locus YJL154C, strain vps35, stronger effect = lower value",1 (inactive)
same,normalized growth,"locus YJL164C, strain tpk1, stronger effect = lower value",0.99 (inactive)
same,normalized growth,"locus YJL166W, strain qcr8, stronger effect = lower value",0.992 (inactive)
same,normalized growth,"locus YJL168C, strain set2, stronger effect = lower value",0.977 (inactive)
same,normalized growth,"locus YJL187C, strain SWE1 (second series), stronger effect = lower value",1 (inactive)
same,normalized growth,"locus YJL187C, strain SWE1, stronger effect = lower value",1.02 (inactive)
